Inconclusive results are not listed. Activity calls are given as the source filed them. Unless noted, calls come from the whole dose curve; as a rule, active = well fitted curve in the direction sought with a large enough effect; inconclusive = small, poorly fitted or top-dose-only effect, or another doubt; inactive = no such curve, though single readings can be large; an effect the other way counts as inactive or inconclusive.
Tests used:
[1] = S16 Schwann cell viability assay (CellTiter-Glo assay) (AID 624031);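 note: native untransfected S16 rat Schwann cells; series mostly up to about 58 µM; plate controls were DMSO-treated cells for no effect and cell-free wells for full effect; nearly all actives have a fitted effect of over 70% in size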
How it was run: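 Counter-screen for cytotoxicity: parental S16 rat Schwann cells lacking the PMP22 reporters, treated 24 h with compound, viability from cellular ATP by CellTiter-Glo luminescence, normalized to DMSO (0%) and no-cell wells.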

[2] = S16 Schwann cell PMP22 intronic element firefly luciferase assay (AID 624032); note: nearly all actives have a fitted effect of over 30% in size; note: potency is the fitted concentration of half-maximal effect
How it was run: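 Rat S16 Schwann cells stably carrying firefly luciferase driven by a PMP22 intronic element, in 10% FBS, treated 24 h at 37 C. ONE-Glo luminescence normalized to PTC124 control and DMSO (0%); curves classed by r2, magnitude and activity.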

[3] = S16 Schwann cell PMP22 intronic element beta-lactamase assay (AID 624044; calls by dose curve; note: nearly all actives have a fitted effect of over 15% in size; note: potency is the fitted concentration of half-maximal effect)
How it was run: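 Rat S16 Schwann cells with beta-Lac driven by a PMP22 intronic element, compound-treated 24 h at 37 °C. LiveBLAzer FRET B/G read: 460 nm normalized to potassium clavulanate vs DMSO; 535 nm FRET as viability; concentration-effect curves classified.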

[4] = target: Luciferin 4-monooxygenase (Photinus pyralis) (UniProt P08659); test: Biochemical firefly luciferase enzyme assay for NPC (AID 624030);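 note: purified P. pyralis luciferase at 10 nM with luciferin and ATP substrate; series mostly up to about 59 µM; 0% = DMSO and -100% = full luciferase inhibition by PTC124 control; nearly all actives have a fitted effect of over 70% in size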
Chain of Luciferin 4-monooxygenase (Photinus pyralis) (P08659 whole entry, looked up): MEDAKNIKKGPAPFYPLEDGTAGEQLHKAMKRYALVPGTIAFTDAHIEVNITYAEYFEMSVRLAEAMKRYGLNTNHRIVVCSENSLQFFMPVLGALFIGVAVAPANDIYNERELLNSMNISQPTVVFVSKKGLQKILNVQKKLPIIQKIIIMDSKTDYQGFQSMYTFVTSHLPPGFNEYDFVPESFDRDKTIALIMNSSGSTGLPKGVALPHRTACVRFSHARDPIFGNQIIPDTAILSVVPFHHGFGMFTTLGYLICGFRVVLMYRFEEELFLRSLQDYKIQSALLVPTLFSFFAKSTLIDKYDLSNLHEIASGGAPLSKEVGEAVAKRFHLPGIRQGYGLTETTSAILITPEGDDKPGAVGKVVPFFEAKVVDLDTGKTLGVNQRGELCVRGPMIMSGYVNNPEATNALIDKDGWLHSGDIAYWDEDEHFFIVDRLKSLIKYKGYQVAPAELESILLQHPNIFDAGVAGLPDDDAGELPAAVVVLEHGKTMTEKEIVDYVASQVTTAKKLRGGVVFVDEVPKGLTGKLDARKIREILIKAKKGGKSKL
How it was run: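 Purified P. pyralis luciferase at 10 nM in 50 mM Tris Acetate (final), luminescence read within 5 minutes of enzyme addition to compounds. Activity normalised to PTC124 versus DMSO; concentration-response curves classed by r2, magnitude and activity.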

[5] = qHTS assay for small molecule activators of the nuclear factor-kappa B (NF-kB) signaling pathway (AID 651749; active = well fitted activation curve with a large enough effect in the signal ratio; the % refers to the signal ratio; note: series mostly up to about 77 µM; % of control where 0% means no effect); conditions: NF-kB-bla ME-180 cells, beta-lactamase FRET ratio, 16 h; hits give high values
How it was run: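 Incubation lasted 16 hr at 37C in 5% CO2 after 23 nL compound addition to ME-180 NF-kB-bla cells. Activation appears as beta-lactamase-mediated FRET loss.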

[6] = qHTS assay for small molecule disruptors of the mitochondrial membrane potential - 1 hr assay (AID 651754; calls by dose curve; note: % is set by controls: 0 for no effect and ±100 for the full control effect; nearly all actives have a fitted effect of over 35% in size)
How it was run: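 Steps: seed HepG2 cells and let attach overnight; pin-transfer compound or vehicle; incubate 1 hr at 37C; add Mito-MPS dye for 30 min; read two-channel fluorescence for monomer and aggregate forms.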

[7] = qHTS assay for small molecule disruptors of the mitochondrial membrane potential - 5 hr assay (AID 651755; calls by dose curve; note: % is set by controls: 0 for no effect and ±100 for the full control effect; nearly all actives have a fitted effect of over 40% in size)
How it was run: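 HepG2 cells (2,000/well), attached overnight, exposed to compound 5 hr at 37C, then Mito-MPS dye 30 min. Fluorescence read for monomers (490/535 nm) and aggregates (540/590 nm).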

[8] = target: Tumor necrosis factor (Homo sapiens) (UniProt P01375); test: qHTS assay to identify small molecules that stimulate Tumor Necrosis Factor-alpha (TNF-alpha) secretion (AID 651757; active = well fitted curve in the direction sought with a large enough effect in the signal ratio; the % refers to the signal ratio; note: 0% is about no effect)
Chain of Tumor necrosis factor (Homo sapiens) (P01375 whole entry, looked up): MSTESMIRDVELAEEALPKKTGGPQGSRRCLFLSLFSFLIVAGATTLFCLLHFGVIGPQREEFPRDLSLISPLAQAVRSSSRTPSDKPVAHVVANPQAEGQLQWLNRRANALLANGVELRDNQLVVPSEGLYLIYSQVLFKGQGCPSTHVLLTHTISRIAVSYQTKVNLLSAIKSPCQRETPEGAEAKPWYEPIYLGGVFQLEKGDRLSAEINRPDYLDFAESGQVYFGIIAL
How it was run: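 Secreted TNF-alpha from compound-treated THP-1 cells (17 hrs, 37 C) was quantified with a homogeneous time-resolved fluorescence antibody assay.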

[9] = qHTS assay for environmental chemicals that activate the Aryl hydrocarbon Receptor (AhR) signaling pathway (AID 651777); conditions: 1A2-DRE human hepatoma cells, luciferase, 24 h; activation: hits give high values; note: % of control where 0% means no effect; nearly all actives have a fitted effect of over 15% in size
How it was run: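 Quantitative HTS in stably transfected human liver-derived cells whose luciferase gene sits downstream of the CYP1A2 promoter and dioxin response element. After 24 hr exposure at 37 C, One-Glo luminescence was measured.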

O=C(O)C1(C(=O)O)CCC1.[NH2-].[NH2-].[Pt+2]
inactive: Potency [1] | Potency [2] | Potency [3]

CC1=C(C(=O)O)N2C(=O)[C@@H](NC(=O)[C@H](N)c3ccccc3)[C@H]2SC1
inactive: Potency [1] | Potency [2]

CC(=O)Oc1ccc(C)cc1
inactive: Potency [4] | Potency [1] | Potency [2]

C#C[C@]1(O)CC[C@H]2[C@@H]3CCc4cc(OC)ccc4[C@H]3CC[C@@]21C
inactive: Potency [4] | Potency [1] | Potency [2] | Potency [3]

CC(=O)N[C@@H](CCC(=O)O)C(=O)O
inactive: Potency [4] | Potency [1] | Potency [2]

CCCCNc1ccc(C(=O)OCCOCCOCCOCCOCCOCCOCCOCCOCCOC)cc1
inactive: Potency [4] | Potency [1] | Potency [2] | Potency [3]

C=C[C@H]1CN2CC[C@H]1C[C@@H]2[C@@H](O)c1ccnc2ccc(OC)cc12
inactive: activation [5] -0.176% | Potency [6] | Potency [7] | outcome [8] | activation [9] 4.17%

O=C(O)CCNC(=O)c1ccccc1
inactive: Potency [4] | Potency [1] | Potency [2]

COP(=O)(OC)OC(c1ccc(Cl)cc1)P(=O)(OC)OC (stereo unspecified)
inactive: Potency [4] | Potency [1] | Potency [2]

CCNC(=O)NCc1cccc(Cl)c1
inactive: Potency [4] | Potency [1] | Potency [2] | Potency [3]

CCCCCN=C(N)N/N=C/c1c[nH]c2ccc(OC)cc12
inactive: Potency [4] | Potency [1] | Potency [2] | Potency [3]

Cc1cc2c(OCC(CNC(C)(C)C)OC(=O)c3ccccc3)cccc2[nH]1 (stereo unspecified)
inactive: Potency [4] | Potency [1] | Potency [3]
active: Potency [2] 18.1 µM

CCN(CC)CCNc1ccc(CO)c2sc3ccccc3c(=O)c12
active: Potency [2] 1.61 µM | Potency [3] 11.2 µM
inactive: Potency [4] | Potency [1]

Reference: PubChem BioAssay (NCATS)
